Compound activity from PubChem BioAssay.
TEAD-YAP inh = TEAD-YAP interaction inhibition, primary screen, TEAD-YAP interaction inhibitor project, luminescence, HEK-TIYL cells. TEAD-Gal4/YAP UAS-luciferase luminescence. inhibition, % at 9.12 µM. 1.4% of 640,000 active; in the data active means inhibition above about 32%
GPR151 ag = activators of human GPR151, primary screen, cell-based, PathHunter beta-arrestin, luminescence; G-protein coupled receptor 151 (Homo sapiens), Q8TDV0; PathHunter beta-arrestin GPR151 cells; activation, % at 11.2 µM; 1% of 650,000 active; AID 1508602, 2020; in the data active means activation above about 4.9%
MITF primary = MITF inhibitors, primary screen, biochemical, AlphaScreen, human. AlphaScreen MITF homodimerization, bead proximity signal. inhibition, % at 2.6 µM. 0.91% of 650,000 active; in the data active means inhibition above about 50%
FBW7 act = FBW7 E3 ligase activators, primary screen, biochemical, AlphaScreen, human. normalized activity (activation), % at 26.1 µM. 0.13% of 650,000 active. AlphaScreen FBW7–phospho-cyclin E peptide binding, activator screen. F-box/WD repeat-containing protein 7 (Homo sapiens), Q969H0. AID 1259310, 2017; in the data active means normalized activity above about 1.9%;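 further: purified mutant Fbw7 with reduced substrate affinity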
MITF inh conf = MITF inhibitors, retest of hits, confirmation, biochemical, AlphaScreen, triplicate | shares compounds with MITF primary | AlphaScreen MITF homodimerization, biotin/His-MITF beads | inhibition, % at 2.6 µM | 16% of 4,700 active | AID 1259372, 2018;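 active means inhibition above a cutoff derived from the DMSO control wells, cut at about 28% in these data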;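 further: inhibitors lower the bead chemiluminescence by keeping MITF from dimerizing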
AlphaScreen DR = AlphaScreen optical interference compounds, dose response, counter-screen, biochemical, HTS; shares compounds with MITF primary; AlphaScreen optical interference counterscreen, cell-free; IC50, µM; 6% of 480 active; AID 1259373, 2018; call rule not given here
AS interf ctr = AlphaScreen optical interference compounds, counter-screen for MITF inhibitor project, biochemical, triplicate. 7.6% of 4,700 active. LysRS AlphaScreen counterscreen, signal interference. inhibition, % at 2.6 µM. AID 1259376, 2018. shares compounds with MITF primary;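 active means inhibition above a cutoff derived from the DMSO control wells, cut at about 30% in these data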
Each line names hits and unclear results; the compound was inactive in the other large screens (follow-up assays come after a bar, where shown); ! = not confirmed by another sample. Most compounds without a hit are left out; they make up all but 3.5% or so of the library.

O=C(COC(=O)/C=C/c1ccco1)NC1CCCCC1	none
COc1cc(CNC2CCOC(C)(C)C2)ccc1O (stereo not drawn)	none
Fc1ccc(N2CCN(Cc3ccco3)CC2)cc1	MITF primary 52 | MITF inh conf inactive | AS interf ctr inactive
CCOC(=O)N1CCC(NS(=O)(=O)c2cccc3nsnc23)CC1	none
O=C1NC2(CCN(Cc3cccs3)CC2)Oc2ccccc21	none
O=C(O)c1ccc(-n2ccnc2)c([N+](=O)[O-])c1	none
Cc1ccc(C(NC(N)=O)c2ccccc2)cc1C (stereo not drawn)	none
C=C(C)CNC(=S)Nc1ccccc1	MITF primary 77! | MITF inh conf inactive | AS interf ctr inactive
O=C(NCc1nnc2n1CCN(Cc1ccccc1)CC2)c1ccccn1	none
CC(=O)NNC(=O)c1ccc(Cl)cc1	none
O=C(CC(NCc1ccccn1)C(=O)O)Nc1cccc(Cl)c1 (stereo not drawn)	MITF primary 112 | MITF inh conf 84 | AS interf ctr 100
Cc1ccnc2nc(C(=O)Nc3nc(-c4cccs4)cs3)nn12	none
CCC(=O)NNC(=O)CSc1nnc2c3c(C)c(C)sc3nc(C(C)C)n12	none
COc1ccc(CN2CCN(Cc3cc(OC)c(OC)cc3[N+](=O)[O-])CC2)cc1OC	MITF primary 68 | MITF inh conf inactive | AS interf ctr inactive
CS(=O)(=O)N(CC(=O)Nc1c(F)cccc1F)c1ccc(Oc2ccccc2)cc1	MITF primary 60 | MITF inh conf inactive | AS interf ctr inactive
COc1ccc(OC)c(CN2CCN(Cc3ccc(SC)cc3)CC2)c1	MITF primary 76 | MITF inh conf inactive | AS interf ctr inactive
O=C(c1cccc(-n2ccc3ccccc32)c1)N1CCN(C(=O)c2ccco2)CC1	none
CCN(CC)C(=S)SCc1c(C)c(C)c(Br)c(C)c1C	MITF primary 52 | MITF inh conf inactive | AS interf ctr inactive
Fc1ccccc1OCCN1CCN(Cc2ccccc2)CC1	MITF primary 73 | MITF inh conf inactive | AS interf ctr inactive
Cc1ccc(CNC(=O)CN(C)S(=O)(=O)c2cc3c(cc2Cl)NC(=O)CO3)cc1	none
CC(C)NC(=O)C(=O)N/N=C/c1ccc(OCc2ccc(Cl)cc2)cc1	none
CCc1cc(OCCOCCN2CCN(CC)CC2)ccc1Cl	MITF primary 68 | MITF inh conf inactive | AS interf ctr inactive
COc1cc(CN2CCN(Cc3ccccc3F)CC2)cc2c1OCO2	MITF primary 81 | MITF inh conf inactive | AS interf ctr inactive
Cc1ccc(OCCCn2cncn2)c(I)c1	MITF primary 54 | MITF inh conf inactive | AS interf ctr inactive
COc1cccc(-c2cn3c4c(=O)n(C)c(=O)n(C)c4nc3n2-c2ccccc2)c1	none
Cc1nccn1CCOc1ccc(Cl)cc1	MITF primary 62.9 | MITF inh conf inactive | AS interf ctr inactive
COc1cc(C)ccc1OCc1cc(C(=O)N2CCCCCC2)no1	none
Cc1ccc(-c2n[nH]c(=S)n2/N=C\c2ccc(O)c(O)c2)cc1	none
Cn1cccc1CN1CCN(Cc2ccccc2)CC1	MITF primary 70 | MITF inh conf inactive | AS interf ctr inactive
COc1cc(CN2CCN(Cc3ccccc3)CC2)cc2c1OCO2	MITF primary 78 | MITF inh conf inactive | AS interf ctr inactive
Cc1nn(C2CCS(=O)(=O)C2)c(Cl)c1CNCCCOC(C)C (stereo not drawn)	MITF primary 51 | MITF inh conf inactive | AS interf ctr inactive
CCOc1ccc(/C=N/Nc2nnc(C)c(=O)[nH]2)cc1	none
CN(CC(=O)Nc1c2c(nc3c1CCC3)CCCC2)Cc1ccccc1	MITF primary 68.0 | MITF inh conf inactive | AS interf ctr inactive
CC1CCN(c2ncnc3c2c(-c2ccccc2)cn3-c2ccccc2)CC1	none
Clc1ccccc1CN1CCN(C2CCCCC2)CC1	MITF primary 65 | MITF inh conf inactive | AS interf ctr inactive
CC(=O)Nc1ccccc1OS(=O)(=O)c1cc(Br)ccc1Br	none
CC12CCC(C(=O)N(NC(=O)CCc3ccccc3)C1=O)C2(C)C (stereo not drawn)	MITF primary 65.3 | MITF inh conf inactive | AS interf ctr inactive
CCC(C)NCCOCCOc1ccc(OC)cc1 (stereo not drawn)	MITF primary 84.3 | MITF inh conf inactive | AS interf ctr inactive
O=C(c1cc(Cl)ccc1[N+](=O)[O-])n1cnc2ccccc21	none
CCOC(=O)N1CCN(C(=O)CC2C(=O)NCCN2Cc2ccc(C)o2)CC1 (stereo not drawn)	none
Cc1ccc(C(C)C)cc1OCCOCCN1CCCC1	MITF primary 54 | MITF inh conf inactive | AS interf ctr inactive
COc1ccc(N2CCN(c3ncnc4sc(C(=O)Nc5ccc(C)cc5Br)c(C)c34)CC2)cc1	none
CCOc1ccc(CN2CCN(Cc3cc(OC)ccc3OC)CC2)cc1	MITF primary 79 | MITF inh conf inactive | AS interf ctr inactive
Clc1ccc(OCCCCN2CCNCC2)c(Br)c1	MITF primary 79 | MITF inh conf inactive | AS interf ctr inactive
N#C/C(=C(/O)COC(=O)c1cc2c(s1)CCC2)c1nc2ccccc2[nH]1	MITF primary 87 | MITF inh conf 82 | AlphaScreen DR inactive | AS interf ctr inactive
COc1cccc(CN2CCN(C(=O)Nc3cccc(Cl)c3)CC2)c1	MITF primary 51.0 | MITF inh conf inactive | AS interf ctr inactive
Cc1ccc(OCCCN2CCNCC2)c(Br)c1	MITF primary 69 | MITF inh conf inactive | AS interf ctr inactive
COC(=O)C1(CO)NC(c2ccccc2C)C2C(=O)N(c3ccccc3)C(=O)C21 (stereo not drawn)	none
COc1ccc(C)cc1NS(=O)(=O)c1ccc2c(c1)CCC(=O)N2	MITF primary 73 | MITF inh conf 62 | AlphaScreen DR inactive | AS interf ctr inactive
CN(C)c1cccc(Nc2nc(NCc3ccccc3)c3ncn(-c4ccsc4)c3n2)c1	none
Cc1ccc(C)c(OCCOCCN2CC(C)OC(C)C2)c1C (stereo not drawn)	MITF primary 52.0 | MITF inh conf inactive | AS interf ctr inactive
